High-throughput results from PubChem.
D1 antagonist: antagonists of human D1 dopamine receptor. P21728. HEK293 TREx D1 cells, calcium flux, dopamine EC80; hits give low values. activity change, negative = inhibition, % at 10 µM. 360,000 compounds, 3.2% hits; in the data active means activity change below about -30%
Target sequence (P21728 whole entry, looked up): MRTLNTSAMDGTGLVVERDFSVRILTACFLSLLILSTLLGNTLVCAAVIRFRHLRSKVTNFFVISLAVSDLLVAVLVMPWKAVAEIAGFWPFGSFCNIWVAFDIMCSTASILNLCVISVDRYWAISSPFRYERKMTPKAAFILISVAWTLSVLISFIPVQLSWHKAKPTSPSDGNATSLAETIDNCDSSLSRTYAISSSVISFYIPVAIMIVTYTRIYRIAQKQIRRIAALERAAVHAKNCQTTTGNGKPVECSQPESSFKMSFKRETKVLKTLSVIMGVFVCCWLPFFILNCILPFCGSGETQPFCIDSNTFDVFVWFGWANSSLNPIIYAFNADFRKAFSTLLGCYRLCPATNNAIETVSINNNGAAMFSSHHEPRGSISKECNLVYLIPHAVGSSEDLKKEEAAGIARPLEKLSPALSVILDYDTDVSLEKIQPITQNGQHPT
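Allosteric or orthosteric antagonism assessed as attenuation of the calcium response to EC80 dopamine, added 180 s after compound, in induced HEK293 Trex D1 cells loaded with no-wash calcium dye.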
D1 agonist: human D1 receptor agonism; P21728; HEK293 T-REx D1 cells, calcium flux, agonist mode; activation, % at 2 µM; 360,000 compounds, 1% hits; AID 504660
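Agonism was scored from calcium flux recorded over 180 s (1 read/s) after pintool compound addition, following a 10-cycle baseline. Cells were inducible force-coupled HEK293 TREx D1, plated overnight at 30 C and loaded with no-wash calcium dye.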
TRHR ag: activates the human TRH receptor | AID 493084 | 360,000 compounds, 0.18% hits | P34981 | TRHR cells, calcium flux fluo-8, FDSS agonist mode | activation, % at 2 µM
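Read-out: compound-evoked intracellular calcium rise in TRHR cells, fluo-8 dye, kinetic FDSS fluorescence at 1 s/cycle following a 10-cycle baseline. Cells cultured overnight before dye loading (30 min–1.5 h, RT).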
D1 potentiator: human D1 dopamine receptor positive modulation; HEK293 TREx D1 cells, calcium flux, dopamine EC20 potentiation; potentiation, % at 10 µM; 360,000 compounds, 0.036% hits; P21728; AID 504651; in the data active means potentiation above about 30%
TRHR PAM: allosteric enhancers of human TRH receptor | P34981 | TRHR cells, fluo-8 calcium fluorescence, EC20 TRH enhancement | enhancement, % at 2 µM | 360,000 compounds, 0.66% hits; in the data active means enhancement above about 30%
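TRHR-expressing cells loaded with fluo-8 calcium dye were read kinetically (ex 480/em 530) during compound addition, then stimulated with an EC20 of TRH (10 nM final). Enhancement of the Gq-mediated intracellular calcium response was scored.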
A number is an active result; - = inactive. Sampled rows, rich in hits. Any-hit rate of the full collection: about 4.6%. Unless noted, no stated cut-off is given here; in the data, active means activation above about 30%; inactive means the rest.

SMILES	D1 antagonist	D1 agonist	TRHR ag	D1 potentiator	TRHR PAM
CSc1nn(Cc2ccc(F)cc2)c(N)c1S(=O)(=O)c1ccc(Cl)cc1	-	-	-	-	-
CSc1nnc(C)c(/C=C/Nc2ccc(C)cc2)n1	-	45.5	-	-	-
Cc1cc(N/N=C/c2ccc([N+](=O)[O-])o2)nc2ccccc12	-	47.8	-	-	-
CCOc1ccc(NC(=O)CN(C)Cc2ccc3c(c2)OCO3)cc1S(=O)(=O)N1CCCC1	-35	-	-	-	-
Cc1ccc(CNC(=O)C(C)n2c(=O)cc(-c3ccccc3)c3c(C)nn(C)c32)cc1 (stereo unspecified)	-	-	-	-	-
CC(C)(C)OC(=O)N1CCC(c2c(C(=O)Nc3cccc(C(F)(F)F)c3)cnn2-c2ccc(F)cc2F)CC1	-	-	-	-	-
COc1ccc(Cc2nc3ccccc3n2Cc2ccccc2C)cc1	-	-	-	-	-
Cc1cccc(C(=O)NC(=S)Nc2ccccc2C(=O)O)c1	-	-	-	-	-
O=c1c2ccccc2sn1-c1cc(S(=O)(=O)N2CCOCC2)ccc1N1CCOCC1	-	-	-	-	-
Cc1ccccc1-n1c(SCC(=O)Nc2ccc(Cl)cc2F)nnc1-c1cc2occc2n1C	-	-	-	-	-
FC(F)Sc1ccc(NC(=S)NCc2ccccc2)cc1	-32	-	-	-	-
Cc1onc(-c2ccccc2)c1C(=O)NC(=S)NNC(=O)c1ccccc1O	-	143.1	-	-	-
O=C(COC(=O)COc1cccc(C(F)(F)F)c1)Nc1ccc(N2CCOCC2)cc1	-40.1	-	-	-	-
CCc1ccccc1NC(=O)C(NS(=O)(=O)c1ccc2c(c1)CCC(=O)N2)c1ccccc1 (stereo unspecified)	-	-	-	-	-
COc1cc(OC)c(OC)cc1CNC1CCCCCC1	-	-	-	-	-
Cn1cc(CNC(=O)c2cc(-c3ccccc3)nc3ccc(Br)cc23)cn1	-34	-	-	-	-
CCCCN1C(=O)C(NC(=O)c2ccc(C(C)(C)C)cc2)(C(F)(F)F)C(C(=O)OC)=C1C (stereo unspecified)	-	58	-	-	-
Cc1cc(/C=N/NC(N)=S)c(C)n1-c1ccc(Cl)cc1	-51.8	-	-	-	-
CC(C)Sc1nc2ccc(Br)cc2[nH]1	-32.8	-	-	-	-
CCCCc1cc(O)c(CCCC)c(O)c1	-	102	-	-	-
Cc1ccc2oc(C(=O)Nc3ccc(S(=O)(=O)N(C)c4ccccc4)cc3)cc(=O)c2c1	-	-	-	-	-
COC(=O)c1ccccc1SC1CC(=O)N(c2ccccc2)C1=O (stereo unspecified)	-	-	-	-	-
N#Cc1cc2c(nc1SCc1cccc(Cl)c1)CCCCC2	-38.9	-	-	-	-
Cc1nn(C)c(Cl)c1NC(=O)OCc1ccc(Cl)cc1Cl	-37.2	-	-	-	-
CN1CCN(C(=S)Nc2ccc([N+](=O)[O-])cc2)CC1	-33	-	-	-	-
SMILES	D1 antagonist	D1 agonist	TRHR ag	D1 potentiator	TRHR PAM
CC(C)(C)OC(=O)NCc1nnc(-c2nc3ccccc3[nH]2)o1	-	-	-	-	-
O=c1[nH]c2ccc(NCc3ccc(-c4cccc(Cl)c4)o3)cc2[nH]1	-	37	-	-	-
O=C(CCC(=O)N1Cc2ccccc2Oc2ncccc21)NCc1cccc(Cl)c1	-	-	-	-	-
Cc1cc([N+](=O)[O-])ccc1NCc1ccccc1	-32	-	-	-	-
COc1cccc(CN2C(=O)c3ccccc3Sc3ccc(C(=O)NCCc4ccc(C)cc4)cc32)c1	-	-	-	-	-
O=C(CNc1ccc2ccccc2c1)N/N=C/c1ccc([N+](=O)[O-])o1	-	-	-	-	-
O=C(NCc1ccc2c(c1)OCO2)c1ccc2c(c1)N(Cc1ccc(F)cc1)C(=O)c1ccccc1S2=O (stereo unspecified)	-	-	-	-	-
CN(CC1CCCN(CCc2cccc(C(F)(F)F)c2)C1)C(=O)c1ccco1 (stereo unspecified)	-39.8	-	-	-	-
